The list is not random: actives were taken first. Their share in the collection is about 12%.
WT yeast gro inh = growth inhibition of WT yeast, mitochondrial fusion screen; mitochondrial fusion phenotypic screen, WT strain; inhibition, % at 10 µM; 190,000 tested, 2.1% active; in the data active means inhibition above about 58%; tested in S. cerevisiae
Cl transport mod = KCC2 (human) Cl- transport modulation; KCC2 cells, thallium flux FluoZin-2 fluorescence; B-score of Tl+ flux slope (higher = more flux/activation; lower = inhibition) at 10 µM; 190,000 tested, 2.2% active; AID 1456;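 active means thallium flux slope and its plate-corrected score both differing from the plate sample mean at a set confidence after two filtering rounds, in either direction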;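 further: slope of fluorescence scaled to starting intensity during 10 to 20 s after thallium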
ROMK primary = modulators of human ROMK potassium channel | Tet-inducible ROMK, thallium flux fluorescence; actives lie on both sides | P48048 | 130,000 tested, 2% active | B-score at 10 µM | AID 1918;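 active means signal ratio slope over the read window, or its plate-corrected B-score, at least 3 SD from the plate mean, either direction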;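 further: B-score of the F/F0 ratio slope over 7 to 12 s after thallium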
Target sequence (P48048 whole entry, looked up): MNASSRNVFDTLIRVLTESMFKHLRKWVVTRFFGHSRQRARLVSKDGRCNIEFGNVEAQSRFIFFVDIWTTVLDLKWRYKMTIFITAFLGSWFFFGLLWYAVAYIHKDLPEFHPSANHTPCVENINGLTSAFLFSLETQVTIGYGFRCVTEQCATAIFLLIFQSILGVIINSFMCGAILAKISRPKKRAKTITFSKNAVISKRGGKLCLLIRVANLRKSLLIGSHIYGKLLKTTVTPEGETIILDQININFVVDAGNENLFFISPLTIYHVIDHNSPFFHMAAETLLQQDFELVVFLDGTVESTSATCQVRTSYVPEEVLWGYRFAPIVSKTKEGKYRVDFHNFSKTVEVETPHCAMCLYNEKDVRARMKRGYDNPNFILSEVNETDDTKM
Insulin prom inh = TRM-6 insulin promoter activity inhibition | TRM-6 cells (human fetal islet line), insulin promoter-eGFP reporter, imaging; reporter expression induced with tamoxifen | inhibition, % at 2 µM | 130,000 tested, 0.9% active | AID 1273;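 active means inhibition above the mean plus 3 SD, with well images judged a real hit on visual review, cut at about 60% in these data, passing the limit was not always enough; inconclusive means inhibition over the cutoff but images rejected on review; inactive means inhibition not above the cutoff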
Insulin prom up = MIN6 insulin promoter up-regulation | MIN6 insulin promoter-GFP reporter, high-content imaging; active compounds read high | z-score at 5 µM | 190,000 tested, 0.3% active | AID 1625;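 active means z-score above 3 at 5 µM with at least 500 cells counted in the well; inconclusive means wells under 500 cells, flagged as cytotoxic or low count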
L major viab = inhibitors of Leishmania major promastigote growth; Leishmania major promastigotes, resazurin fluorescence viability; inhibition, % at 10 µM; 200,000 tested, 9% active; AID 1063; in the data active means inhibition above about 50%;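 further: promastigotes grown with compound for 44 hours at 28 °C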
ROMK retest = human ROMK channel modulation, retest confirmation. shares compounds with ROMK primary. 3,000 tested, 54% active. AID 1917. ROMK thallium flux, fluorescence ratio; active compounds read low. normalized thallium flux (F/F0 slope) at 10 µM;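 active means Flux at 10 µM at least 3 SD below or above vehicle control mean in one or both replicates; inconclusive means no clear call, values can overlap the other calls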
Starred values were filed as active, the others as inactive; u = inconclusive; x = not tested or not shown.

SMILES	WT yeast gro inh	Cl transport mod	ROMK primary	Insulin prom inh	Insulin prom up	L major viab	ROMK retest
O=C(COC(=O)C1CCN(S(=O)(=O)c2cccs2)CC1)Nc1ccccc1	0.9	-0.0158	-0.457	x	-0.05	-0.7	x
CCCCCCN1C=CC=C/C1=C/C=C(C#N)C#N	-22.9	-3.4	-6.9*	-35.7	1.18	9.3	0.0456*
N#Cc1c(Nc2ccc(Cl)cc2)s[nH]c1=O	x	-1.96	-12*	x	0.11	x	0.0651*
Cc1nc2ccc(C(=O)c3ccccc3)cc2[nH]1	8.5	-1.29	x	63.2	0.27	16.6	x
COC(=O)CSc1nc(NC(C)=O)nc(C)c1Br	10.5	0.629	x	-42.9	0.93	-0.9	x
CC1CCCCC1NC(=O)CN1C(=O)CSc2cc(S(=O)(=O)N3CCCCCC3)ccc21 (stereo not given)	18.8	-3.02	-4.51*	-77.8	-0.38	15.5	0.0653*
N#CC1=C(SCC(=O)NC23CC4CC(CC(C4)C2)C3)NC(=O)C(C#N)C12CCCCC2 (stereo not given)	19.7	x	-3.69*	42.9	-2.26	14.4	0.0569*
COc1cccc(/C=N/n2c(C)nc3ccccc32)c1OC	62.4*	-0.034	-2.72	-27.0	0.9	6.4	0.0738
O=C(CCCCN1CCCCC1)c1ccc2c(c1)Cc1ccccc1-2	32.8	0.187	-4.48*	-66.7	-1.89	99.8*	0.0635*
Cc1ccc(S(=O)(=O)Nc2ccccn2)cc1[N+](=O)[O-]	1.3	-0.608	-5.85*	x	2.03	0.4	0.0764
Cc1ccc(NS(=O)(=O)c2ccc(-c3csc(C)n3)s2)c(C)c1	x	-0.119	-11.2*	x	-0.31	x	0.0743
COCCNC(=O)C(=O)NNC(=O)COc1ccc(OC)cc1	13.1	0.587	-0.0263	x	-0.75	-6.1	x
COc1ccc(/C=N/n2c(SC)nnc2-c2ccccc2)c(OC)c1OC	17.0	x	3.36*	28.6	0.38	21.5	0.0798
COC(=O)c1ccc(/C=C/C(=O)c2ccc(OC)cc2)cc1	-11.5	0.453	0.261	x	-0.62	-4.3	x
O=C(O)c1ccc(N2CCOCC2)c(N2C(=O)C3C4C=CC(C4)C3C2=O)c1 (stereo not given)	-24.7	0.916	-0.0253	40.0	x	-3.2	0.0748
Cc1cc(C(=O)N=Nc2c(O)n(C(C)C)c3ccccc23)n[nH]1	-0.9	0.483	x	-27.6	-1.39	13.3	x
Cc1ccc(S(=O)(=O)Nc2ccccc2C(=O)Nc2nc(-c3ccc(F)cc3)cs2)cc1	73.9*	0.721	x	5.1	-0.65	54.0*	0.0571*
COC(=O)C1C(c2ccccc2)C(C(=O)O)C1c1ccccc1 (stereo not given)	-23.7	0.0251	1.98	10.0	x	-1.8	0.0748
CCc1sc(C(=O)Nc2ccccc2N2CCOCC2)cc1C	28.0	-0.657	-2.64*	25.0	-0.87	3.9	0.064*
Cc1n[nH]c(=O)n1-c1cccc(C(F)(F)F)c1	-2.9	x	x	-3.6	x	0.6	0.0762
CCOC(=O)N1CCN(C(=O)c2ccc(CN(c3ccccc3)S(C)(=O)=O)cc2)CC1	9.6	x	-0.175	x	-0.51	0.1	x
Cc1cc(N2CCN(c3nc4ccccc4s3)CC2)n2ncnc2n1	-25.2	-1.65	x	45.2	-2.57	-0.7	0.0642*
C=CC(C)Sc1nc2c(c(=O)n(C)c(=O)n2C)n1Cc1ccccc1Cl (stereo not given)	0.1	-1.1	x	x	0.87	3.9	x
COc1ccc(NC(=O)CSc2nnc(Cc3cccn3C)n2-c2ccc(F)cc2)cc1	-2.7	0.483	x	x	-0.64	17.9	x
O=C(NCc1ccccc1)c1ccc(Br)cc1	-5.5	0.232	-4.48*	x	-0.17	0.6	u
SMILES	WT yeast gro inh	Cl transport mod	ROMK primary	Insulin prom inh	Insulin prom up	L major viab	ROMK retest
COc1ccc(-c2cc(-c3ccccc3)n[nH]2)c(O)c1	23.6	-0.327	-0.214	33.3	-0.05	47.5	x
O=C(COC(=O)c1ccc(NS(=O)(=O)c2cccs2)cc1O)NCc1ccccc1	-4.0	-1.1	3.57*	-28.6	-0.19	-3.0	0.0839
Cc1c(Cl)cccc1NC(=S)NCc1ccc(Cl)cc1	x	0.84	x	13.6	x	-0.9	x
COc1ccc(Nc2nnc(SCC3CCCCO3)s2)cc1 (stereo not given)	4.8	-0.183	-0.779	x	0.01	8.8	x
CC(=O)c1ccc(NC(=S)NCc2cccnc2)cc1	-10.9	0.8	-0.244	0.0	-0.76	4.7	x
O=S(=O)(c1ccc2ccccc2c1)N1CCCCC1	-23.5	-0.598	x	-5.0	0.75	12.8	x

High-throughput results as filed in PubChem BioAssay.
